# Screens from PubChem.
# Rtt109 HAT inh: blocks Candida albicans Rtt109/Vps75 acetyltransferase activity | Q5AAJ8 | purified Rtt109/Vps75, ThioGlo CoA-SH fluorescence, 4 h | inhibition, % at 34.9 µM | 330,000 compounds, 0.16% hits | AID 540336;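 active means inhibition of at least 50% in every replicate; inconclusive means best replicate reaches 50% inhibition but some replicates fall short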
# Target sequence (Q5AAJ8 whole entry, looked up): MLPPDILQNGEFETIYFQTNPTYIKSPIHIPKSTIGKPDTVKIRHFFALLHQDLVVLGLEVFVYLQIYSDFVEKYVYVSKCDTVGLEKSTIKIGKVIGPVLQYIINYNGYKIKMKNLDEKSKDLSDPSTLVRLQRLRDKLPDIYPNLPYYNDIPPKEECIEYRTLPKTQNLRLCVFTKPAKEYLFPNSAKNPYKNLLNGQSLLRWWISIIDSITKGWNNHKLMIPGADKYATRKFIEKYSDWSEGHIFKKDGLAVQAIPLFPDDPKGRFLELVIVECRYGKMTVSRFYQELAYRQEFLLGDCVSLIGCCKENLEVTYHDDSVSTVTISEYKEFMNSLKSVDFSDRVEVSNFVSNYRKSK
# esBAF inh: blocks esBAF chromatin remodeling in mouse ES cells. reporter increase, % at 12.5 µM. 350,000 compounds, 2% hits. Bmi1-luciferase knock-in reporter, 24 h; 100% = twice the neutral-well signal. AID 602393; in the data active means activation above about 40%; inconclusive means no clear call, values can overlap the other calls;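 further: a rise in the Bmi1 reporter signal indicates esBAF inhibition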
# Wnt act: activators of Wnt/beta-catenin signaling; activation, % at 9.35 µM; Wnt/beta-catenin reporter cell assay, activator, plate reader; AID 743398; 300,000 compounds, 1.2% hits; in the data active means activation above about 30%, passing the limit was not always enough; inconclusive means no clear call, values can overlap the other calls
# MITF act: activators of MITF-driven TRPM1 promoter activity in SK-MEL-5 cells; SK-MEL-5 TRPM1-promoter luciferase, 24 h; % of positive control, neutral wells = 0; activation, % at 12.5 µM; 300,000 compounds, 0.75% hits; AID 588334;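 active means mean activation of at least 80% with every replicate also reaching 80%; inconclusive means mean reaches 80% but some replicate falls short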
# Statin myotox sup: suppression of simvastatin myotoxicity; rescue of ATP level, % at 7.49 µM; 330,000 compounds, 0.78% hits; C2C12 myotubes + simvastatin, ATP luminescence, 48 h; scaled: DMSO 0, geranylgeraniol control 100;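 active means mean ATP rescue above about 67%, or every replicate alone reaching that limit, limit read from the data, passing the limit was not always enough; inconclusive means no clear call, values can overlap the other calls; inactive means mean under the limit and some replicate under it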;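 further: myotubes were challenged with 10 µM simvastatin during compound exposure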
# Hits are given with their value; i = inactive; ? = inconclusive; nt = no result given. The list is not random: actives were taken first. Their share in the collection is about 3.1%.
SMILES,Rtt109 HAT inh,esBAF inh,Wnt act,MITF act,Statin myotox sup
CN(C)CC(=O)Nc1ccc2c(c1)[C@@H]1C[C@@H](CC(=O)NCc3ccccc3)O[C@@H](CO)[C@@H]1O2,nt,i,nt,nt,i
O=C(COC(=O)Cn1nnc(-c2ccccc2)n1)Nc1ccccc1Br,i,nt,i,i,100
Cn1cc(Cl)c(C(=O)N/N=C/c2ccc3c4c(cccc24)CC3)n1,i,63,nt,i,i
Cc1ccc2cc(CN(CC3CCCO3)C(=O)Nc3ccccc3F)c3nnnn3c2c1 (configuration not stated),i,45.1,i,i,i
O=C(Cn1ccsc1=NC(=O)C(F)(F)F)c1ccccc1,i,49.4,nt,i,i
Clc1ccc(Nc2ncnc3c2cnn3-c2ccccc2)cc1,i,85,i,nt,i
C[C@@H]1CN([C@@H](C)CO)C(=O)c2cc(C#C[C@@H](C)O)cnc2O[C@@H]1CN(C)C(=O)Cc1ccccn1,nt,i,nt,nt,i
O=C(Nc1nc2ccccc2[nH]1)c1cccc(Cl)c1,i,i,32,nt,i
c1coc(CNc2nc3ccccc3s2)c1,i,i,36,i,i
CN(C)S(=O)(=O)c1cccc(NC(=O)C2Cc3ccccc3CN2C(=O)c2ccco2)c1 (configuration not stated),i,44,i,i,i
CCCOc1ccc(/C=N/Nc2cccc([N+](=O)[O-])c2)c(O)c1,i,nt,nt,84.0,nt
CO[C@@H]1CN(C)C(=O)c2cc(NC(=O)CC(F)(F)F)ccc2OC[C@@H](C)N(C(=O)C2CCOCC2)C[C@H]1C,nt,i,nt,nt,i
C[C@H]1CN([C@@H](C)CO)C(=O)c2cc(C#Cc3cccnc3)cnc2O[C@H]1CN(C)Cc1ccncc1,nt,i,nt,nt,i
O=C(Nc1ccccc1)N1CCCC2CCCCC21 (configuration not stated),i,52,i,i,nt
O=C(N/N=C\c1ccc(F)cc1)c1csnn1,i,44.1,nt,i,i
CN(C)S(=O)(=O)Oc1cccc(C(=O)Nc2ccccc2Cl)c1,i,72.1,i,nt,i
CCCCCCC(=O)c1c(C)[nH]c(C(=O)OCC)c1C,i,55,nt,nt,i
COC(=O)c1[nH]c2cc(C)ccc2c1NC(=O)CN1CCN(c2ccccc2OC)CC1,i,i,nt,i,86.2
CC(NC(=O)COc1ccccc1)C(c1ccccc1)N1CCN(C)CC1 (configuration not stated),i,i,nt,i,90
COc1ccc(COc2ccccc2C(N)=O)cc1F,nt,i,i,i,109.3
C[C@H](CO)N1C[C@H](C)[C@H](CN(C)Cc2ccc(-c3ccccc3)cc2)Oc2ccc(NC(=O)Cc3ccccc3)cc2CC1=O,nt,i,nt,nt,i
O=S1(=O)N=C(N2CCN(Cc3ccccc3)CC2)c2ccccc21,i,i,nt,i,i
C[C@@H]1CN([C@H](C)CO)C(=O)Cc2cc(NC(=O)Cc3ccccc3)ccc2O[C@@H]1CN(C)C(=O)Nc1ccc2c(c1)OCO2,nt,i,nt,nt,i
CCCCCC1CC(CC(=O)O)C(=O)O1 (configuration not stated),i,i,i,i,119
Cc1ccc(O)c(C(=O)CC(=O)c2cccc(F)c2)c1,i,nt,nt,i,nt
SMILES,Rtt109 HAT inh,esBAF inh,Wnt act,MITF act,Statin myotox sup
O=C(COc1ccc(Cl)cc1Br)Nc1ccncc1,i,79,i,i,i
C=CCN=C1S/C(=C\c2ccc(N(C)C)cc2)C(=O)N1CC=C,i,nt,37,99,nt
COc1cccc2sc3ccc(NCCC4CCCN4C)cc3c(=O)c12 (configuration not stated),i,i,i,i,i
COC(=O)C[C@H]1CC[C@H](NS(=O)(=O)c2ccccc2F)[C@H](CO)O1,nt,i,nt,nt,i
COc1ccc2oc(=N)c(C(=O)Nc3cccc(C)c3C)cc2c1,i,79.6,i,i,i
Oc1ccccc1CNc1ccc2c(c1)OCCO2,i,i,i,i,i
CC(C)CC#Cc1ccc2c(c1)O[C@@H](CN(C)C)[C@@H](C)CN([C@@H](C)CO)S2(=O)=O,nt,i,nt,nt,i
O=c1cc(-c2ccccc2Cl)oc2cc(O)cc(O)c12,i,57.5,i,i,i
COCC(=O)N(C)C[C@@H]1Oc2cc(-c3ccccc3)ccc2S(=O)(=O)N([C@H](C)CO)C[C@H]1C,nt,i,nt,nt,nt
CN(C(=O)c1ccco1)c1nnc(-c2ccc(F)cc2)s1,i,58,i,100,i
O=C(CCl)N(O)c1ccc(C=Cc2ccccc2)cc1,i,nt,40,i,nt
COC(=O)C(C)n1cnc2c(cnn2-c2ccc(Cl)cc2)c1=O (configuration not stated),i,53,nt,i,i
CCNc1nc(Oc2ccc(C(=O)OC)cc2)nc(N(C)C)n1,i,i,nt,i,i
O=C(C1CCC(C(=O)N2CCc3ccccc32)CC1)N1CCc2ccccc21 (configuration not stated),i,i,nt,i,i
CN1[C@@H]2c3cccc(=O)n3C[C@@H]2[C@@H](CO)[C@@H]1C(=O)NCC1CCCCC1,nt,i,nt,nt,i
Cc1cccc(NC(=S)N(C)C)c1C,i,i,i,i,i
O=C(NCc1ccccc1)c1cc(=O)c2ccccc2o1,nt,nt,nt,i,nt
N=C1C(c2nc3ccccc3[nH]2)=C(O)CN1c1ccccc1,i,62.7,i,i,i
Nc1ccc2c(c1)Cc1c(F)cccc1-2,i,57,nt,i,i
CSc1ccc(/C=N/NC(=O)c2cc(O)cc(O)c2)cc1,i,i,34.5,i,i
C[C@H](CO)N1C[C@H](C)[C@H](CN(C)C)Oc2ccc(NS(=O)(=O)c3ccc(Cl)cc3)cc2CC1=O,nt,i,nt,nt,i
O=C(Nc1ccc(Cl)cc1)N1C[C@@H]2[C@H](c3ccccc31)[C@H](CO)N2CC1CCCCC1,nt,i,nt,nt,i
CCCc1cc(C(=O)N/N=C/c2cccn2C)cs1,i,53.5,i,i,i
C=CC(C)N1C(=O)S/C(=C\c2ccc(N3CCOCC3)cc2C)C1=O (configuration not stated),i,nt,i,i,nt
C[C@H](CO)N1C[C@H](C)[C@@H](CN(C)C(=O)C2CC2)Oc2ncc(C#Cc3ccccc3F)cc2C1=O,nt,i,nt,nt,i
SMILES,Rtt109 HAT inh,esBAF inh,Wnt act,MITF act,Statin myotox sup
c1ccc(OCCSc2nnnn2-c2ccccc2)cc1,i,i,nt,90,i
O=C(O)c1cc2c(s1)-c1ccccc1OC2,i,i,nt,i,i
O=C1/C(=C/c2cccs2)SC(=S)N1c1ccccc1,i,i,i,i,i
COCC#Cc1ccc2c(c1)O[C@@H](CN(C)C(=O)C1CCC1)[C@H](C)CN([C@H](C)CO)S2(=O)=O,nt,i,nt,nt,i
Cc1ccccc1S(=O)(=O)N(C)C[C@H]1OCc2ccccc2-c2ccccc2C(=O)N([C@H](C)CO)C[C@H]1C,nt,i,nt,nt,i
COc1ccc2[nH]c3c(NCCCOC(C)C)ncnc3c2c1,i,nt,31,i,nt
CCCc1cc(C(N)=O)c(NC(=O)C2CCCO2)s1 (configuration not stated),i,i,nt,i,i
O=C(NCc1ccco1)/C(=C/c1cccc(C(F)(F)F)c1)c1nc2ccccc2[nH]1,i,i,i,i,i
C[C@@H]1CN([C@@H](C)CO)C(=O)Cc2cc(NC(=O)Cc3cn(C)c4ccccc34)ccc2O[C@@H]1CN(C)C(=O)Nc1ccc2c(c1)OCO2,nt,i,nt,nt,i
N=c1oc2ccc(Cl)cc2cc1C(=O)Nc1ccc(F)cc1,i,i,36.4,i,i
COC(=O)[C@@H](NC(=O)NC(C)CCc1ccccc1)C(C)C (some centres not stated),i,i,nt,i,93
C=CCOc1c(Br)cc(/C=N/Nc2ccc(C(=O)O)cc2)cc1OCC,i,nt,i,105,nt
O=C(NCC(c1cccs1)N1CCOCC1)c1cc(=O)[nH]c2ccccc12 (configuration not stated),i,i,i,i,i
S=C(c1ccc(-c2cccc(Cl)c2)o1)N1CCCCC1,i,nt,40,93,nt
C[C@@H]1CN([C@@H](C)CO)C(=O)Cc2cc(NS(=O)(=O)c3cn(C)cn3)ccc2O[C@@H]1CN(C)C,nt,i,nt,nt,i
